The text below walks through data of PubChem BioAssay (NCI).

This is part of a sample that, as a whole, favours compounds with a hit. Of some 79,000 tested, about 15% had one in any assay. Values without a mark were called inactive. Activity calls are given as the source filed them. Rule as the data show it: active = growth inhibition above about 70%; inactive = the rest.

A short description of the assay: NCI Yeast Anticancer Drug Screen. Data for the mlh1 strain (AID 171).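 Also: 0% = growth of vehicle-treated control cultures of the same strain.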 The settings on record: S. cerevisiae mlh1 strain growth inhibition; at 3.7 µM; stronger effect = higher value. An outline of the steps:
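Test agents were incubated with yeast bearing a defined DNA damage repair or cell cycle control alteration; values are growth inhibition normalised to vehicle-treated cultures.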
Consider `CCCc1cc(C(=O)OCC)cc(CCC)c1O`, for which the growth inhibition is -4%.

Regarding `CC(C)[N+]([O-])(CCCNc1c2ccccc2nc2cccc([N+](=O)[O-])c12)C(C)C`, the growth inhibition is 10%. With `COc1cc2c3c(cccc3c1)C(=O)N(CCN(C)C)C2=O` the figure was 3%; with `NC(=O)NN=C(CS)CS`, -1%. With `Cc1ccc(NC(=O)/C(Cl)=C(\Cl)C(=O)O)cc1C` the figure was 4%. With `CCN(CC)CC[n+]1ccc2c(C)c3[nH]c4ccc(O)cc4c3c(C)c2c1` the figure was 3%.

For `CC(CC(C)(C)[N+](C)(C)C)[N+](C)(C)C` (centres undefined), the growth inhibition is -1%. With `COc1ccc(OC)c2cc3ccccc3cc12` the figure was 9%.

Consider `Nc1ncncc1C(C1=C(O)COC1=O)C1=C(O)COC1=O`, for which the growth inhibition is 1%.

Regarding `CSC1=NNC(SC)=NN1`, the growth inhibition is 17%.

On to `Cc1c(Cl)ccc2c1S(=O)(=O)c1cccc(Cl)c1-2`, for which the growth inhibition is 2%. With `[O-][n+]1c2ccc(O)cc2nc2ccc(Cl)cc21` the figure was 10%; with `COc1ccc2ccc3ccccc3c2c1C=O`, -5%; with `Nc1ccc2c(c1)C(=O)c1cccc(N)c1C2=O`, 7%. With `O=C(c1ccc(Cl)cc1Cl)C(Cl)Cl` the figure was 3%; with `COc1cc(C(=O)/C=C/c2ccccc2O)ccc1O`, 62%. As to `O=Cc1cccc2ccc3ccccc3c12`, the growth inhibition is -5%.

Turning to `O=C(Nc1ccc(Cl)cc1)OCC#CCCl`, the growth inhibition is 94% (active). `Cn1ccnc1Oc1ccc(Cl)cc1`: the growth inhibition is -4%. With `c1ccc2c(c1)C(=NCCCN1CCCCCC1)c1cccn1-2` the figure was -2%.

As for `C/C(=N\O)C1CC2C=C(C#N)C1N(Cc1ccccc1)C2` (centres undefined), the growth inhibition is 0%. With `O=[N+]([O-])C(=C(Sc1ccccc1)Sc1ccccc1)C(Cl)=C(Cl)Cl` the figure was 19%. With `CCCCCCCCCC/C=C\C(=O)O` the figure was -4%; with `COc1ccc(N=C2C(=O)Nc3ccc(Br)cc32)cc1`, -3%; with `COc1ccccc1C(=O)OCC1CCCN2CCCCC12` (centres undefined), 15%. With `CC(C)(Br)C(=O)/C=C/c1ccc(Cl)c(Cl)c1` the figure was -1%; with `Nc1ccccc1CC(O)C(=O)O` (centres undefined), 4%.

Regarding `CC(=O)N/N=C/C(C)(C)C(C)(C)/C=N/NC(C)=O`, the growth inhibition is -5%. With `CN(C)c1nc2sc3c(c2c(=O)o1)CCCC3` the figure was -4%. With `CC(C)OC(=O)Oc1ccccc1OC(=O)OC(C)C` the figure was 1%; with `Cc1ccc(N)c(S)c1`, -3%.

`O=C(O)c1ccccc1NC(=S)c1ccccc1`: the growth inhibition was 5%. With `COC(=O)c1ccc(NCC2=CC(=O)C=CC2=O)cc1O` the figure was 51%. With `NC(N)=N/N=C\c1c2ccccc2cc2ccccc12` the figure was -45%; with `COC(=O)CSSCc1ccc([N+](=O)[O-])cc1`, 9%; with `CCS(=O)(=O)c1ccc(/C=C/C=N/NC(=S)NCC(C)C)cc1`, 0%. With `N#CC(C(=O)Nc1ccccc1)C1=C(Cl)C(=O)c2ccccc2C1=O` (centres undefined) the figure was 41%; with `C[C@H](CCC(=O)NN)[C@H]1CC[C@H]2[C@@H]3CC[C@@H]4C[C@H](O)CC[C@]4(C)[C@H]3CC[C@]12C`, 2%. Take `CC[n+]1ccc2c(C)c3[nH]c4ccc(O)cc4c3c(C)c2c1`: the growth inhibition was -16%.
